PubChem BioAssay AID652105 (National Center for Advancing Translational Sciences (NCATS), 2013)
Among all 330,000 compounds or so, about 4,100 (1.2%) were called active. Inconclusive results (about 2%) are left out. The sample holds actives, similar compounds and a random draw of the others, so the mix is not that of the screen. Rule for the calls: active = max response of -50% or lower; inconclusive = between -30% and -50%; inactive = -30% or higher.

These molecules were tested against Phosphatidylinositol 5-phosphate 4-kinase type-2 alpha (Homo sapiens) (UniProt P48426) (assay: qHTS for Inhibitors of phosphatidylinositol 5-phosphate 4-kinase (PI5P4K)). Conditions: PI5P4Kalpha enzyme, ADP-Glo luminescence, 60 min; active compounds read low.
Sequence of Phosphatidylinositol 5-phosphate 4-kinase type-2 alpha (Homo sapiens) (P48426 whole entry, looked up): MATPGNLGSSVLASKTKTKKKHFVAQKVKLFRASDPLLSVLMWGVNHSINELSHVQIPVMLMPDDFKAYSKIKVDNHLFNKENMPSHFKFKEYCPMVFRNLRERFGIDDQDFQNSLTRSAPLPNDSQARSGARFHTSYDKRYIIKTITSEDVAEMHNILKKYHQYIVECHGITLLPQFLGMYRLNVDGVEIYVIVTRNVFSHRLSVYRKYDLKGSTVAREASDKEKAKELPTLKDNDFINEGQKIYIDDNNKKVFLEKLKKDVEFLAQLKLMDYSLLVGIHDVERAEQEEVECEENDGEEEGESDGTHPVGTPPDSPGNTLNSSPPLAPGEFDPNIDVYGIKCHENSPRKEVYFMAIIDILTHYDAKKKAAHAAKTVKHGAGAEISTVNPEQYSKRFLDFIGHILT
In short: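 ADP-Glo luminescence end-point after a 60 min room-temperature kinase reaction. PI5P4Kalpha and substrate in HEPES pH 7.4 buffer with EGTA, 0.1% CHAPS and 5% DMSO; ATP at 5 microM final.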
% is set by controls: 0 for no effect and ±100 for the full control effect.
Note: value at the top dose of about 77 µM.

SMILES | max response
Cc1ccc(-c2c[n+](=O)c3c(n2[O-])CCC3)cc1 | 3.26% (inactive)
CCOC(=O)C1=CC[C@@H](c2ccccc2)N(S(=O)(=O)c2ccc(C)cc2)[C@H]1c1cccc(OC)c1 | 4.01% (inactive)
Cc1csc(NC(=O)Nc2ccccc2[N+](=O)[O-])n1 | 3.76% (inactive)
Cc1ccccc1Cn1c(C)c(C(=O)NCc2cccc(C(F)(F)F)c2)sc1=O | 6.94% (inactive)
O=c1[nH]c2ccccc2s1 | 5.23% (inactive)
C#CCOCCOCCOCCNc1nc(N2CCN(C(=O)Cn3cc(CCO)nn3)CC2)nc(N2CCN(C(=O)Cn3cc(CCCN=C(N)N)nn3)CC2)n1 | 1.27% (inactive)
COc1cccc(CNS(=O)(=O)c2ccc3c(c2)CC(C)N3C(C)=O)c1 (stereo unspecified) | -2.98% (inactive)
COc1c(O)cc2oc(-c3ccc(O)c(O)c3)cc(=O)c2c1O | -59.1% (active)
CCN(CC)CCN(C)C(c1ccnc2ccccc12)c1nnnn1-c1ccc2c(c1)OCCO2 (stereo unspecified) | -0.0355% (inactive)
CCCNC(=O)C1(C)CCCN(Cc2cccc(C(F)(F)F)c2)C1 (stereo unspecified) | -5.32% (inactive)
CCN1CCN(CCNC(=O)c2ccc3c(c2)NC(=O)/C(=C\c2cccc(Cl)c2)S3)CC1 | -64.1% (active)
CCC(=C/c1sc2ccc3ccccc3c2[n+]1C)/C=C1\Sc2ccc3ccccc3c2N1C | -90.2% (active)
CC(=O)N1CC[n+]2c(-c3ccc([N+](=O)[O-])cc3)csc21 | -61% (active)
COCCNc1nc(Nc2ccccc2Cl)c2sc(-c3ccccc3)cc2n1 | -2.99% (inactive)
OC(c1cc(Cl)cc(Cl)c1)c1ncc(-c2ccccc2C(F)(F)F)[nH]1 (stereo unspecified) | 14.3% (inactive)
CCOCCC(=O)Nc1ccc2c(c1)c(=O)n(C)n2-c1ccc2ccccc2c1 | 0.749% (inactive)
COC(=O)C[C@H]1C=C[C@H](NC(=O)c2ccc(F)cc2)[C@@H](CO)O1 | -0.944% (inactive)
CCCC(=O)N1CCC1(C)C(=O)NCc1ccc(C(C)C)cc1 (stereo unspecified) | -1.03% (inactive)
FC(F)(F)C1CCCN(c2nsc3ccccc23)C1 (stereo unspecified) | -91.2% (active)

SMILES | max response
O=C1[C@H]2[C@@H](c3ccc(C(F)(F)F)cc3)N[C@]3(CCCN(Cc4ccc(Cl)cc4)C3=O)[C@H]2C(=O)N1Cc1ccccc1 | 6.21% (inactive)
O=C(Nc1ccc2ccccc2c1[N+](=O)[O-])c1ccccc1 | -2.74% (inactive)
C=CCN1C=C2C(=O)C(C)(OC(=O)CCc3ccccc3)C(=O)C=C2C=C1c1ccc(C#N)cc1 (stereo unspecified) | -25.6% (inactive)
Cc1nc(C(F)(F)F)ccc1C(=O)N1CCC1(C)C(=O)NS(=O)(=O)c1ccc(F)cc1F (stereo unspecified) | -1.9% (inactive)
O=C1CCCC(O)=C1N=Nc1ccc(S(=O)(=O)N2CCOCC2)cc1 | -20.1% (inactive)
CCCc1c(-c2ccccc2F)ncn1Cc1ccccc1OC | 4% (inactive)
Cn1c(Nc2ccc(F)cc2)nc2cc(-c3ccsc3)sc2c1=O | -0.288% (inactive)
COc1ccc(OCCCC(=O)Nc2nnc(C3CCCO3)s2)cc1 (stereo unspecified) | -53% (active)
CC(=O)c1cccc(-c2cnc3c(NC=O)cc(-c4ccc(N(C)C)cc4)cn23)c1 | -17.5% (inactive)
O=c1ccc2c(-c3ccccc3S(=O)(=O)O)c3ccc(O)c(O)c3oc-2c1O | -99.8% (active)
CC(C)(C)OC(=O)N1CCN(C(=O)c2[nH]c(C(F)(F)F)nc2-c2ccccc2)CC1 | 6.39% (inactive)
CCOC(=O)C1=CC[C@@H](c2ccncc2)N(S(=O)(=O)c2ccc(C)cc2)C1 | -0.549% (inactive)
CCOC(=O)[C@]12CCCC=C1N(Cc1ccc3c(c1)OCO3)C(=O)[C@H](CC(=O)NCc1cccs1)C2 | 3.13% (inactive)
O=C(Nc1ccc(S(=O)(=O)N2CCOCC2)cc1)C1CCN(S(=O)(=O)c2ccc(Cl)cc2)CC1 | 11.3% (inactive)
CC(C)C[C@H]1CN([C@@H](Cc2ccccc2)CN2CCC[C@@H]2CN2C(=O)C(=O)NC[C@@H]2Cc2ccc(O)cc2)C(=O)C(=O)N1CCc1ccccc1 | -1.65% (inactive)
O=S1(=O)CC(N2CCN(CCO)CC2)CN1Cc1cn(Cc2ccc(Cl)cc2)nn1 (stereo unspecified) | -1.75% (inactive)
COC(=O)[C@]12CCCCC=C1N(CCC1=CCCCC1)C(=O)[C@H](CC(=O)N1CCSCC1)C2 | 6.76% (inactive)
Cc1c(C(=O)NCc2ccc(C#N)cc2)sc(=O)n1Cc1ccc(C(=O)N(C)C)cc1 | -1.71% (inactive)
C[C@H](CO)N1C[C@H](C)[C@H](CN(C)C(=O)c2ccncc2)OCc2ccccc2-c2c(n(C)c3ccccc23)C1=O | 0.39% (inactive)

SMILES | max response
OC[C@@H]1CN(C2CCCC2)C[C@H](n2cnc3c(NC4CCC4)ncnc32)O1 | -2.43% (inactive)
Cc1cc(C)n2c(Nc3c(C)cccc3C)c(CCc3ccccc3)nc2n1 | 0.703% (inactive)
COc1ccc(CNC(=O)C2CCN(C(=O)c3ccccc3)CC2)cc1 | 6.89% (inactive)
C=CCSc1nc2c(c(=O)[nH]c(=O)n2C)n1Cc1ccccc1 | 7.13% (inactive)
O=C1c2ccccc2C(=O)N1CCCCCCN1C(=O)c2ccccc2C1=O | 1.45% (inactive)
CN1CCN(/N=C/c2ccc(-c3ccc([N+](=O)[O-])cc3)o2)CC1 | -0.908% (inactive)
Cc1ccc(-c2ccc(CN3C(C)C(=O)N(Cc4cn(CCC5OCCCO5)nn4)CCS3(=O)=O)cc2)cc1 (stereo unspecified) | -1.32% (inactive)
COc1cncc(-c2cnc3sc(NCCc4ccccn4)nn23)c1 | -5.87% (inactive)
NS(=O)(=O)c1ccc(-c2ccc(/C=C3\SC(=O)NC3=O)o2)cc1 | -52.9% (active)
CCCCCCN1CCN(C2CN(Cc3cn(Cc4ccc(F)cc4)nn3)S(=O)(=O)C2)CC1 (stereo unspecified) | 0.312% (inactive)
CCCNC(=O)c1cc(C2CCCCN2S(=O)(=O)c2ccc(C#N)cc2)on1 (stereo unspecified) | 7.08% (inactive)
COc1ccc(CC(=O)N/N=C/c2cc([N+](=O)[O-])cc(Br)c2O)cc1 | -27.2% (inactive)
CCn1c(COc2c(C)cccc2C)nnc1SCc1nc2ccccc2c(=O)[nH]1 | -1.01% (inactive)
O=C(c1cccnc1)N(c1cc2sc(=O)oc2c2ccccc12)S(=O)(=O)c1ccccc1 | -69.2% (active)
Cc1ccc(N=Cc2c(O)cc(C)oc2=O)c(C)c1 | -7.86% (inactive)
CCCOc1ccc(F)cc1-c1cc(C(=O)Nc2ccc(F)c(Cl)c2)[nH]n1 | -4.85% (inactive)
CC(=O)c1cccc(-c2cnc3c(NC=O)cc(-c4ccc(N5CCN(C)CC5)cc4)cn23)c1 | -0.912% (inactive)
C=CCn1c(=S)[nH]c2scc(-c3ccco3)c2c1=O | -84.2% (active)
